The target in experiment [1] is Calcium and integrin-binding protein 1 (Homo sapiens) (UniProt Q99828). The experiment in a line: Primary qHTS for Identification of Calcium Integrin Binding Protein 1 (CIB1) Competitor (AID 1508620).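 Also: GST tagged CIB1 binding a fluorescein labelled alphaIIb integrin peptide tracer; top concentration of the series differs between compounds.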 The procedure, abridged:
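Fluorescence polarization competition: GST-tagged CIB1 (1 uM final) preincubated with compound 15 min at room temperature, then FITC-labelled alphaIIb peptide (100 nM final) added. After 15 min at room temperature, polarization read at Ex 480/Em 540.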

Experiment [2] concerns the target Cytochrome P450 2C9 (Homo sapiens) (UniProt P11712). As to the kind of experiment: Cytochrome P450 family 2 subfamily C member 9 (CYP2C9) small molecule antagonists: luciferase biochemical (cell-free) qHTS assay (AID 1645842; active = well fitted curve in the direction sought with a large enough effect in the repeat runs; an effect the other way counts as inactive or inconclusive; also: nearly all actives have a fitted effect of over 55% in size; also: potency is read from the fitted curve at half-maximal effect). The procedure, abridged: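 Luminescence, after 20 min with luciferin detection reagent, reflected CYP2C9 turnover during a 1 h NADPH-driven reaction at 37C. Enzyme-substrate mix contained 0.4% bovine serum albumin and was preincubated with compound 10 min at room temperature.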

Experiment [3] can be described thus: Primary qHTS for inhibitors of nuclear receptor binding SET domain protein 2 (NSD2) in an isogenic RCH-ACV NSD2 p.E1099K mutant (9B) (AID 1645876; also: nearly all actives have a fitted effect of over 70% in size; also: potency is read from the fitted curve at half-maximal effect). (In qHTS, concentration-response curves come from the screen itself.)
The nature of experiment [4]: Primary qHTS for inhibitors of nuclear receptor binding SET domain protein 2 (NSD2) in an RCH-ACV wild type WT cells (2C) (AID 1645877). Also: nearly all actives have a fitted effect of over 70% in size. Also: potency is read from the fitted curve at half-maximal effect.

“And” between values parts separate entries of the source, which are not always exact repeats. Identical values can stand only once. Records with an inconclusive call do not appear. The source made the active and inactive calls. Unless noted, calls follow the shape of the dose curve; as a rule, active = well fitted curve in the direction sought with a large enough effect; inconclusive = small, poorly fitted or top-dose-only effect, or another doubt; inactive = no such curve, though single readings can be large; an effect the other way counts as inactive or inconclusive.

Sequence of Cytochrome P450 2C9 (Homo sapiens) (P11712 whole entry, looked up): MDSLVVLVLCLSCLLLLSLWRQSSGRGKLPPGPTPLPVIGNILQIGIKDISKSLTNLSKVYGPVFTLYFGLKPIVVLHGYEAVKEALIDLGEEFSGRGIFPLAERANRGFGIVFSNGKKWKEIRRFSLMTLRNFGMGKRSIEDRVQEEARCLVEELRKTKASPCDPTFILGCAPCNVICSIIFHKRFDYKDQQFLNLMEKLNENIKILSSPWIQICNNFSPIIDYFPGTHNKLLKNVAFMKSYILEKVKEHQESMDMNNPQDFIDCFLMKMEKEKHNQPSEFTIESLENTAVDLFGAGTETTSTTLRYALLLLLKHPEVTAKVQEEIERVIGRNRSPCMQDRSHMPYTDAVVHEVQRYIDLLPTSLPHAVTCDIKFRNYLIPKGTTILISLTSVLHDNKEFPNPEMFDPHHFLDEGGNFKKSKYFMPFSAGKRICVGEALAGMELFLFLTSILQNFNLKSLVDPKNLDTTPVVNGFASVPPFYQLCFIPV
Sequence of Calcium and integrin-binding protein 1 (Homo sapiens) (Q99828 whole entry, looked up): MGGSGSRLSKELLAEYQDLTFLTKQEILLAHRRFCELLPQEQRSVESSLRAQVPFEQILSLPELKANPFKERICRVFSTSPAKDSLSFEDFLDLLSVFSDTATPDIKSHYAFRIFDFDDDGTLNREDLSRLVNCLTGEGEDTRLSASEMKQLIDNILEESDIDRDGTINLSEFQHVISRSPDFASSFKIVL

`Cn1ncc(Cl)c1-c1cc(C(=O)N[C@H](CN)Cc2ccc(F)c(F)c2)sc1Cl`: the Potency result in experiment [1] is “inactive”. Further, the Potency in experiment [2] was 13.5 µM (active); in experiment [3] it was 1.63 µM (active) and 1.05 µM (active); in experiment [4], 2.05 µM (active) and 1.05 µM (active).
In the case of `CCN(CC)C(=O)c1ccc(Nc2nc(OCC3CCCCC3)c3[nH]cnc3n2)cc1`, in experiment [1], the Potency result is “inactive”. Besides, the Potency in experiment [2] was 10.7 µM (active); in experiment [3] it was 3.65 µM (active); in experiment [4], 1.83 µM (active).
In the same order, the values of `CNS(=O)(=O)c1ccccc1Nc1nc(Nc2ccc(N3CCN(C)CC3)cc2OC)ncc1Br` are “inactive”, “inactive”, 0.649 µM (active) and 0.728 µM (active).
Take `CCN(Cc1ccccc1)C(=O)Cn1c(=O)n(C)c2cnc(-c3ccccc3)nc21`: the Potency entry in experiment [1], in experiment [3] and in experiment [4] was “inactive” in each case. Besides, the Potency in experiment [2] was 19 µM (active).
Regarding `Cn1c(=O)c2c(ncn2Cc2ccc(C(C)(C)C)cc2)n(C)c1=O`, in experiment [1], the Potency entry was “inactive”. In addition, the Potency in experiment [2] is 23.9 µM (active); in experiment [3], 6.49 µM (active); in experiment [4] it was 7.28 µM (active).
In the same order, the values of `Cn1c(=O)c(F)c(Nc2ccc(I)cc2F)c2c(=O)n(CC(O)CO)cnc21` (configuration not stated) are “inactive”, 9.52 µM (active), 23 µM (active) and 23.1 µM (active).
In the same order, the values of `Cc1cc(C(C)Nc2ccccc2C(=O)O)c2nc(N3CCOCC3)cc(=O)n2c1` (configuration not stated) are “inactive”, 8.49 µM (active), 0.409 µM (active) and 0.728 µM (active).
In the same order, the values of `CN(C)C(=O)C(=O)c1cn(C)c2cc(Cl)c(C(=O)N3CCC(Cc4ccc(F)cc4)CC3)cc12` are “inactive”, “inactive”, 23 µM (active) and 23 µM (active).
For `COc1cc2c(cc1NS(=O)(=O)c1ccc(Br)cc1C)n(C)c(=O)n2C`, the Potency entry in experiment [1] is “inactive”. Also, the results for the Potency in experiment [2], in experiment [3] and in experiment [4] were 1.69 µM (active), 7.28 µM (active) and 7.28 µM (active), respectively.
On to `C=CC(=O)Nc1ccc2ncnc(Nc3cccc(Br)c3)c2c1`, for which the Potency entry in experiment [1] was “inactive”. In addition, the Potency is 3.38 µM (active) in experiment [2], 4.68 µM (active) in experiment [3] and 4.17 µM (active) in experiment [4].
As for `CCCc1cc(C)[nH]c(=O)c1CNC(=O)c1cc(-c2ccc(N3CCN(C(C)C)CC3)nc2)cc2c1cnn2C(C)C`, the Potency result in experiment [1] is “inactive”. For the same compound, the Potency in experiment [2] is 10.7 µM (active); in experiment [3] it was 11.5 µM (active) and 7.42 µM (active); in experiment [4], 11.5 µM (active) and 5.25 µM (active).
As to `Cc1cc(-c2cnc(N)c3c(-c4ccc5scnc5c4)csc23)n(C)n1`, in experiment [1], the Potency result is “inactive”. The Potency in experiment [2] is 10.7 µM (active); in experiment [3] it was 4.59 µM (active); in experiment [4], 5.78 µM (active).
Take `O=S(=O)(Nc1ccccc1N1CCCCC1)c1ccc(Cl)s1`: the Potency entry in experiment [1], in experiment [3] and in experiment [4] was “inactive” each time. Moreover, in experiment [2], the Potency was 5.35 µM (active).
With `COc1ccc(S(=O)(=O)Nc2cc(Cl)cc(Cl)c2OC)cc1N1CCNCC1`, the Potency entry in experiment [1] is “inactive”. Also, the values for the Potency in experiment [2] and in experiment [3] were 12 µM (active) and 20.5 µM (active), respectively.
Take `CN(C)CC#CCCC(=O)C(O)(c1ccccc1)C1CCC1` (configuration not stated): the Potency result in experiment [1], in experiment [3] and in experiment [4] was “inactive” throughout. For the same compound, the Potency in experiment [2] was 10.7 µM (active).
With `Cc1c(OCc2cccc(-c3ccc(C(=O)O)cc3)c2)cc2c(c1C)C(=O)C(C1CCCC1)C2` (configuration not stated), the Potency result in experiment [1], in experiment [3] and in experiment [4] was “inactive” each time. For the same compound, the Potency in experiment [2] is 19 µM (active).
`O=C1NC(=O)C(c2cnc3ccccn23)=C1c1cn2c3c(cc(F)cc13)CN(C(=O)N1CCCCC1)CC2`: the Potency result in experiment [1] was “inactive”. For the same compound, the Potency was 12 µM (active) in experiment [2]; 5.2 nM (active) and 9.3 nM (active) in experiment [3]; 5.2 nM (active) and 10.5 nM (active) in experiment [4].
On to `O=C(Nc1ccc(-n2nc(C(F)(F)F)cc2C(F)(F)F)cc1)c1ccncc1F`, for which, in experiment [1], the Potency entry was “inactive”. In addition, the results for the Potency in experiment [2] and in experiment [3] were 26.8 µM (active) and 20.5 µM (active), respectively.
`C[C@H](Nc1cc2c(-c3ccc4c(c3)OCO4)noc2cn1)c1ccccc1`: the Potency entry in experiment [1], in experiment [3] and in experiment [4] was “inactive” in each case. For the same compound, in experiment [2], the Potency was 1.69 µM (active).
Regarding `COc1cc2ncnc(Nc3ccc(O)c(Br)c3)c2cc1OC`, the Potency entry in experiment [1] is “inactive”. For the same compound, the Potency in experiment [2] was 5.35 µM (active); in experiment [3], 11.6 µM (active) and 10.5 µM (active); in experiment [4] it was 13 µM (active) and 14.8 µM (active).
As to `Cc1cccc(N2CCN(C(=O)c3cc(S(=O)(=O)N(C)C)ccc3N3CCCC3)CC2)c1C`, the Potency result in experiment [1], in experiment [3] and in experiment [4] was “inactive” in each case. Besides, the Potency in experiment [2] was 13.5 µM (active).
As to `COc1cc(N2CCC(O)CC2)ccc1Nc1nc(Nc2ccccc2S(=O)(=O)C(C)C)c2[nH]cnc2n1`, in experiment [1], the Potency result was “inactive”. Further, the Potency in experiment [2] is 15.1 µM (active); in experiment [3] it was 5.78 µM (active); in experiment [4] it was 4.09 µM (active).
Turning to `COc1ccc(NC(=O)c2ccc(-c3ccc(C(=N)N)cc3C)cc2)cc1N1CCN(C)CC1`, the Potency result in experiment [1], in experiment [2] and in experiment [3] was “inactive” each time.
Turning to `C=CC(=O)N1CCC[C@@H](n2nc(-c3cccc(C(=O)Nc4ccc(C(C)C)c(C)c4)c3)c3c(N)ncnc32)C1`, the Potency entry in experiment [1] was “inactive”. Also, the results for the Potency in experiment [2] and in experiment [3] were 8.49 µM (active) and 8.17 µM (active), respectively.

(Values after PubChem BioAssay (NCATS).)
